For 91 compounds, inhibition results are on record in PubChem BioAssay AID2315 (National Center for Advancing Translational Sciences (NCATS), 2010).

Hit rate of the full screen: of about 290,000 compounds, about 27,000 (9.3%) were called active. The sample as a whole holds a higher share of actives than the screen did. Unmarked numbers belong to inactive results. Cut-off read from the data, not from the text of the source: active = inhibition mostly above about 28% (no sharp cut-off); inactive = mostly below about 43%.

The assay in a line: A qHTS for Small Molecule Inhibitors of Shiga Toxin. For inhibition: 0% is about no effect. As to conditions: Vero cells, Shiga toxin protein synthesis inhibition reporter; at 38.7 µM, active compounds read high.
On to `COC(=O)c1ccc(COc2ccc(C#N)cc2)o1`, for which the inhibition was -6.04%. The same measure for `CCOC(=O)c1ccc(NC2Nc3cc(C)nn3S2)cc1` (stereo unspecified): 37.2%. The figure for `COc1ccc(C(=O)NCCNc2ccc([N+](=O)[O-])cn2)cc1` is -3.6%; for `CN(C(=O)CSc1nnc(-c2c[nH]c3ccccc23)o1)C1CCS(=O)(=O)C1` (stereo unspecified) it is -1.73%. The figure for `Cc1c(S(=O)(=O)NC(C)c2ccccc2)c(=O)n(C)c(=O)n1C` (stereo unspecified) is -36.1%; for `Cc1ccc(S(=O)(=O)NNC(=O)/C=C/c2cccc(F)c2)cc1` it is -5.71%. `COc1ccc2[nH]c(=O)c(C3c4cc(OC)c(OC)cc4CCN3C(=O)c3ccco3)cc2c1` (stereo unspecified): the inhibition is -3.2%.

On to `Cc1ccc(CN2CCN(c3ncccn3)CC2)c(C)c1`, for which the inhibition was 6.99%. The same measure for `O=C(Nc1ccccc1N1CCN(C(=O)c2ccccc2)CC1)c1ccco1`: 9.04%; for `COc1ccc(NC(=O)CSc2nc(SC)ns2)c(OC)c1`: 69.7% (active); for `CCOc1ccccc1OCCCNCc1ccccc1`: 8.72%.

Take `Cc1cc(C(=O)CSc2nc(N)cc(=O)[nH]2)c(C)n1-c1cccc(F)c1`: the inhibition is 3.21%. The same measure for `Cc1ccc(-n2nc3ccc(NC(=O)/C=C/c4ccco4)cc3n2)cc1C`: 63.8% (active). The figure for `O=C(Cc1coc2ccc3ccccc3c12)NCc1cccs1` is 1.44%. The figure for `O=C(NCCc1ccc2c(c1)OCCO2)c1cc2ccccc2o1` is 5.6%; for `Cc1cc(C(=O)NCCc2ccc(Cl)cc2)n(-c2ccccc2)n1` it is -4.98%.

For the compound `Cc1cc(S(=O)(=O)Nc2ccc(C(=O)NCC(c3ccco3)N3CCCC3)cc2)ccc1F` (stereo unspecified), the inhibition was -11.6%. On to `COc1cc(NC(=O)c2cccnc2SC)cc(OC)c1`, for which the inhibition was 10.8%. The same measure for `Cc1nc(C)c(-c2nnc(-c3cccc(S(=O)(=O)N(C)C)c3)o2)cc1C(=O)NN`: 3.74%; for `CCOc1ccc(-n2c(N)c(C(=O)NCC3CCCO3)sc2=S)cc1` (stereo unspecified): -14.3%; for `Oc1ccccc1CN1CCN(C(c2ccccc2)c2ccccc2)CC1`: -6.21%. The figure for `Cc1ccccc1N1CCN(S(=O)(=O)c2ccc3ccccc3c2)CC1` is -3.59%; for `COc1cc(NC(=O)C2=CC(c3ccc(C)cc3)=NS(=O)(=O)N2C)cc(OC)c1OC` it is 7.86%. The same measure for `O=C(CSc1ccc(-c2ccco2)nn1)NCc1ccc2c(c1)OCO2`: 25%; for `CCOC(=O)c1c(C)[nH]c2c1-c1ccccc1C(=O)C2=O`: 31.2%. Take `COc1ccc(NC(=O)N2CCCC(C(=O)Nc3ccccc3OC)C2)cc1` (stereo unspecified): the inhibition was -5.66%. The figure for `O=C(Cn1ncc2c3ccccc3n(Cc3ccccc3)c2c1=O)NCCCN1CCOCC1` is 10.5%; for `CN1CCN(CC(=O)Nc2cccc([N+](=O)[O-])c2)CC1` it is -12.8%; for `COC(=O)c1cc2c(N)c(C(=O)c3ccc(Cl)cc3)sc2nc1C(OC)OC` it is -1.42%. The same measure for `O=C(Cc1ccccc1)NCc1ccc(F)cc1`: 55.7% (active). The same measure for `Cc1cc(/C=C2/C(=N)N3C(=NC2=O)SN=C3S(C)(=O)=O)c(C)n1-c1ccccc1`: 98% (active). In the case of `Nc1ccc(Nc2ccccc2)cc1`, the inhibition is -17%. Take `O=C(Nc1ccc2c(c1)OCCO2)c1ccoc1`: the inhibition was 65.2% (active). The figure for `NNC(=O)CNC(c1ccccc1)c1cc(Cl)ccc1NC(=O)c1ccccc1` (stereo unspecified) is -4.52%; for `Cc1cccc2[nH]c(CN(C)C(=O)C3CCC(=O)N(CCc4ccccc4)C3)nc12` (stereo unspecified) it is 17.9%.

With `CCOC(=O)c1c(-c2ccccc2)oc2ccc(OCC(N)=O)cc12`, the inhibition was -3.18%. `Cc1ccccc1N1CCN(C2CCCN(C(=O)c3ocnc3C)C2)CC1` (stereo unspecified): the inhibition was -9.46%. The same measure for `Cc1cccc(-c2nc3ccc(C(=O)NCCN4CCN(C)CC4)cc3nc2-c2cccc(C)c2)c1`: -22.4%; for `CCOc1ccc(CNC(=O)C2CCCN(c3nnc(C)c4c(C)n(-c5ccccc5)nc34)C2)cc1` (stereo unspecified): -7.91%; for `CC(C)c1ccc(C(=O)NCCCc2ccccc2)cc1`: 60.6% (active). The same measure for `CCCNC(=O)CCc1c(C)nc2c(c(C)nn2-c2ccccc2)c1C`: -16.2%; for `CC(C)NC(=O)N1CCN(c2ccncc2S(=O)(=O)N2CCCCC2)CC1`: -38.7%; for `N#CCC(=O)NC1CCC(CC2CCC(NC(=O)CC#N)CC2)CC1` (stereo unspecified): -8.84%.

As for `CCc1nc(Nc2ccc(NC(C)=O)cc2)c2oc3ccccc3c2n1`, the inhibition is -2.91%. For the compound `COC(=O)C1(C)NC(c2ccc(C)cc2)C2C(=O)N(c3ccc(F)cc3)C(=O)C21` (stereo unspecified), the inhibition was -13.6%.

For `O=S(=O)(c1cccc(S(=O)(=O)N2CCC(n3nnc4ccccc43)CC2)c1)N1CCCCC1`, the inhibition is -25.2%. The figure for `COC(=O)c1ccc(NCC(=O)c2ccccc2)cc1` is 85.2% (active); for `Cc1ccc(-c2nc(C)sc2CC(=O)O)cc1` it is -13.7%. With `COc1cc(/C=C/C(=O)N2CCc3ccccc3C2)cc(OC)c1OC`, the inhibition is -4.9%. In the case of `CC(=O)Nc1ccc(-c2csc(NC=C3C(=O)OC(C)(C)OC3=O)n2)cc1`, the inhibition is 54%. The figure for `FC(F)(F)Oc1ccc(-c2cn3cccnc3n2)cc1` is 54.1% (active); for `COCCCNC(=O)CNC(=O)c1nn(-c2ccc(OC)cc2)c(=O)c2ccccc12` it is -3.74%. As to `COc1ccc2c3c(c(=O)oc2c1)C1O[C@](CCCCN2C(=O)c4ccccc4C2=O)(Cc2c1ccc1ccccc21)O3`, the inhibition result is “inactive”.

In the case of `C/C(=C\c1ccccc1)C1NC(=O)c2c(sc3c2CCCC3)N1` (stereo unspecified), the inhibition was 34.2%. The figure for `Cc1cc(NC(=O)CCN2CCN(Cc3ccccc3)CC2)ccc1Br` is 3.31%. The same measure for `CC(=O)Nc1ccc(-c2csc(NC(=O)Nc3ccccc3)n2)cc1`: 42%; for `Cc1noc(NS(=O)(=O)c2ccc(NC(=O)C34CCC(CC3)C4)cc2)c1C`: 0.59%.

Consider `O=S(=O)(NCCCCCCNS(=O)(=O)c1c(F)cccc1F)c1ccc2c(c1)OCCO2`, for which the inhibition was -3.9%. The figure for `COc1ccc2nc(C)cc(Nc3cccc(C(=O)O)c3)c2c1` is -3.88%; for `CC1CC(C)CN(CCCNC(=O)c2csc3c2CCCCC3)C1` (stereo unspecified) it is -1.88%; for `C[C@@H]1CC[C@@]2(OC1)O[C@H]1C[C@H]3[C@@H]4CC=C5C[C@@H](O)[C@H](O)C[C@]5(C)C4CC[C@]3(C)[C@H]1[C@@H]2C` (stereo partly specified) it is -6.76%. The figure for `O=C(OC1CCOC1=O)c1ccc(-c2nc3ccccc3s2)s1` (stereo unspecified) is 38.6% (active); for `COc1cc2c(cc1OC)C(C)N(S(=O)(=O)c1cnc(Cl)c(Cl)c1)CC2` (stereo unspecified) it is -3.13%. Take `Cc1ccc(N=C2NC(=O)c3cccc([N+](=O)[O-])c32)cc1`: the inhibition is 98.8% (active). The figure for `Cc1nc(COc2cccc(Cl)c2)sc1C(=O)/C=C/N(C)C` is 48.6%; for `O=C(NCC(=O)N1CCN(c2ccccc2O)CC1)c1ccc2ccccc2c1` it is 22.1%. The figure for `CC(C)c1nc(-c2ccccn2)no1` is 46.2% (active); for `O=C(Nc1cccc(S(=O)(=O)N2CCCCC2)c1)c1ccc2c(c1)OCO2` it is 21.9%. As to `COc1ccc(-c2csc(Nc3ccccn3)n2)cc1`, the inhibition was 48% (active). The same measure for `Clc1nc(NC2CCCC2)nc(N2CCOCC2)n1`: 5.65%. The same measure for `Cc1ccc(NC(=O)CN(C)Cc2ccc(F)cc2)c([N+](=O)[O-])c1`: 19.4%; for `CCCCc1ccc(NC(=O)NCc2cccnc2)cc1`: 6.04%; for `CC(C)COC(=O)c1ccc(NC(=O)C2C3C=CC(C3)C2C(=O)O)cc1` (stereo unspecified): 77.2% (active). The figure for `Cc1ccc(NS(=O)(=O)c2ccc(F)cc2)nc1` is -8.43%.

Turning to `COc1ccc(/C=N/OCC(=O)N(Cc2ccccc2)c2ccccc2C(=O)O)cc1`, the inhibition is -13.4%. On to `COc1ccc(CNC(=O)c2cc(C(=O)C3CC3)c[nH]2)cc1`, for which the inhibition was 27.9%.

As to `CC1CC(C)CN(C(=O)CCNC(=O)Cn2cnc3ccccc3c2=O)C1` (stereo unspecified), the inhibition was -11.9%. The same measure for `O=[N+]([O-])c1ccc(N/N=C/c2ccccc2)cc1`: 60.4% (active); for `Cc1ccccc1NC(=O)C1CCCN(C(=O)NCc2ccccc2)C1` (stereo unspecified): -9.33%. The figure for `CC(C)c1ccc(OCC(O)CN2CCN(c3ccccn3)CC2)cc1` (stereo unspecified) is -24.5%; for `O=C(O)c1ccc(/C=N/Nc2nc(N3CCCCC3)nc(N3CCCCC3)n2)cc1` it is -6.74%.

As to `CCOc1ccc(N2C(=O)CC(N(O)c3ccccc3)C2=O)cc1` (stereo unspecified), the inhibition was 100% (active). The figure for `Cc1ccc(C)c(-n2cc(CN3CCN(C(=O)c4ncn[nH]4)CC3)c(-c3ccccc3)n2)c1` is 8.93%; for `CC(C)(C)c1cc(C(=O)NCc2cccnc2)ccn1` it is -3.32%; for `COc1cc(/C=N/NC(=S)Nc2cccnc2)cc(OC)c1O` it is -4.42%. Regarding `Cc1nn(-c2ccccc2)c(Cl)c1C(=O)Nc1ccccc1`, the inhibition was 108% (active). `O=C(NNC(=S)Nc1ccc(F)cc1)[C@H]1C[C@@H]1c1ccccc1`: the inhibition was -8.83%. `CC1CCN(S(=O)(=O)c2ccc3[nH]c(=O)ccc3c2)CC1`: the inhibition is -6.16%. Regarding `COCc1c(C(=O)N/N=C(\C)c2ccncc2)nnn1-c1nonc1N`, the inhibition was -3.05%. The figure for `Cc1oc2cc3oc(=O)ccc3cc2c1C` is 40.7% (active); for `CNC(=O)c1ccc(NC(=O)c2cccc(C(F)(F)F)c2)cc1` it is -2.63%.

As a reminder, the inhibition is the change of the read-out against control, counted positive when it falls.
